Our source for the inhibition values is ChEMBL document CHEMBL1961873, “Compounds: GSK PKIS; Assays: Nanosyn kinase panel” (2012).

The target of assay [1] is Tyrosine-protein kinase Fer (Homo sapiens) (UniProt P16591). As to conditions: at 1 µM.
The target in assay [2] is Tyrosine-protein kinase Fes/Fps (Homo sapiens) (UniProt P07332). As to conditions: at 0.1 µM.
Assay [3] shares this target. As to conditions: at 1 µM.
Assay [4] deals with Fibroblast growth factor receptor 1 (Homo sapiens) (UniProt P11362). Particulars: at 0.1 µM.
Assay [5] shares this target. Particulars: at 1 µM.
Assay [6] concerns the target Fibroblast growth factor receptor 2 (Homo sapiens) (UniProt P21802). Particulars: at 0.1 µM.
For assay [7] the target is unchanged. As to conditions: at 1 µM.
For assay [8], the target named is Fibroblast growth factor receptor 3 (Homo sapiens) (UniProt P22607). Particulars: at 0.1 µM.
For assay [9] the target is unchanged. As to conditions: at 1 µM.
The target in assay [10] is Fibroblast growth factor receptor 4 (Homo sapiens) (UniProt P22455). As to conditions: at 0.1 µM.
The target is the same in assay [11]. Particulars: at 1 µM.
Assay [12] concerns the target Tyrosine-protein kinase Fgr (Homo sapiens) (UniProt P09769). Particulars: at 0.1 µM.
The target is the same in assay [13]. Particulars: at 1 µM.
Assay [14] deals with Vascular endothelial growth factor receptor 1 (Homo sapiens) (UniProt P17948). As to conditions: at 0.1 µM.
For assay [15] the target is unchanged. Particulars: at 1 µM.
Assay [16] concerns the target Receptor-type tyrosine-protein kinase FLT3 (Homo sapiens) (UniProt P36888). As to conditions: at 0.1 µM.
For assay [17] the target is unchanged. Particulars: at 1 µM.
Assay [18] deals with T1, Receptor-type tyrosine-protein kinase FLT3 (Homo sapiens), P36888 [D835Y].
T1 sequence (whole entry): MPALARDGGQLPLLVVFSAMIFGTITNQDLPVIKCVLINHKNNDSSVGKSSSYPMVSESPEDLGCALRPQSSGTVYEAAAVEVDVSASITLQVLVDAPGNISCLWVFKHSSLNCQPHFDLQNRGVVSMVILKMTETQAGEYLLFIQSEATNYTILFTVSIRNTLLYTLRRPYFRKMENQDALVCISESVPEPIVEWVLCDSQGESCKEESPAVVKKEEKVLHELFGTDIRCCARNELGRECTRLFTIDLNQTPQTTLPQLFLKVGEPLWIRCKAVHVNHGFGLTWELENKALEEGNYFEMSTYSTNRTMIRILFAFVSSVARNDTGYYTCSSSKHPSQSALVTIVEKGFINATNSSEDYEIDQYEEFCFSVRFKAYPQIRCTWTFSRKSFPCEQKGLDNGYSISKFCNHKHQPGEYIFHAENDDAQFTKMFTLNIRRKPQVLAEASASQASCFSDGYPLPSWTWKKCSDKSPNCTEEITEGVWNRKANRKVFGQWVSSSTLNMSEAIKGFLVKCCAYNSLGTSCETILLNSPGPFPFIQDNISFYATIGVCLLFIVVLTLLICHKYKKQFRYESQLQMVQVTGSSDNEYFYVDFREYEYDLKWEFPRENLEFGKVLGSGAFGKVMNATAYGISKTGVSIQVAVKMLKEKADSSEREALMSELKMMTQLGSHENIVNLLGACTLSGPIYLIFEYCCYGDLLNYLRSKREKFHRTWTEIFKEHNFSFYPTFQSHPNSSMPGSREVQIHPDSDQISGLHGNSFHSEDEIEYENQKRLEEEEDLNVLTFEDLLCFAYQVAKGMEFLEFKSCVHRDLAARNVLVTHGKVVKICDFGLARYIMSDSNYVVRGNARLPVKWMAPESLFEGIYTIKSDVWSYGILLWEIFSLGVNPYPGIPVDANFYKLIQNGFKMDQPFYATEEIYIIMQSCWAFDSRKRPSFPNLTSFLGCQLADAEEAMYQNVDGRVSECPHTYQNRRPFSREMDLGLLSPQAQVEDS
As to conditions: at 0.1 µM.

Assay [19] addresses Non-receptor tyrosine-protein kinase TYK2 (Homo sapiens) (UniProt P29597). As to conditions: at 1 µM.
For assay [20], the target named is T2, Tyrosine-protein kinase receptor TYRO3 (Homo sapiens) (UniProt Q06418).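 Also: reported percentages are averaged inhibition values of TYRO3 kinase activity.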
T2 sequence (whole entry): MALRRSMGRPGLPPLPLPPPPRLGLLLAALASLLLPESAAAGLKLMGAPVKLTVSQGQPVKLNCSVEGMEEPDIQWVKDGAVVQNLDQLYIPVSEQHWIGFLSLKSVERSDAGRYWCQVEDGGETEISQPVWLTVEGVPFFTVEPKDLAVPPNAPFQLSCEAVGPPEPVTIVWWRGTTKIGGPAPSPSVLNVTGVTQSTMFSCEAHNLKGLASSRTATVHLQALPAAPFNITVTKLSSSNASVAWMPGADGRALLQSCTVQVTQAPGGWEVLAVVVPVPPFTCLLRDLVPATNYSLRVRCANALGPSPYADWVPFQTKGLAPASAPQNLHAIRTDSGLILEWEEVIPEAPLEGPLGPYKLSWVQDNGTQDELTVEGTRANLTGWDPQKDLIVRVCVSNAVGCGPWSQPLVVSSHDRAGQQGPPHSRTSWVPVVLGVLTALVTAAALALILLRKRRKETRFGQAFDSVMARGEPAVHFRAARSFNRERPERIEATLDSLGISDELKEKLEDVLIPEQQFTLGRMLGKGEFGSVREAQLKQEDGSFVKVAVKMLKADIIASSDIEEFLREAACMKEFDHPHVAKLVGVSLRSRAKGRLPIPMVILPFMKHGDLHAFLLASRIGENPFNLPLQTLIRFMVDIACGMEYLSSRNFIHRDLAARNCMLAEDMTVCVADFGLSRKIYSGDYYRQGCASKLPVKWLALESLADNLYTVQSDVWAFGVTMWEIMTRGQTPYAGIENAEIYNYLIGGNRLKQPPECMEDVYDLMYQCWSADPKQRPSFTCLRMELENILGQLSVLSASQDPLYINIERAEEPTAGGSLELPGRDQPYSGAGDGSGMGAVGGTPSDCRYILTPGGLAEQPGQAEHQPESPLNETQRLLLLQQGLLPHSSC
Particulars: at 0.1 µM.

The structures appear in SMILES notation.

Chain of Tyrosine-protein kinase Fes/Fps (Homo sapiens) (P07332 whole entry): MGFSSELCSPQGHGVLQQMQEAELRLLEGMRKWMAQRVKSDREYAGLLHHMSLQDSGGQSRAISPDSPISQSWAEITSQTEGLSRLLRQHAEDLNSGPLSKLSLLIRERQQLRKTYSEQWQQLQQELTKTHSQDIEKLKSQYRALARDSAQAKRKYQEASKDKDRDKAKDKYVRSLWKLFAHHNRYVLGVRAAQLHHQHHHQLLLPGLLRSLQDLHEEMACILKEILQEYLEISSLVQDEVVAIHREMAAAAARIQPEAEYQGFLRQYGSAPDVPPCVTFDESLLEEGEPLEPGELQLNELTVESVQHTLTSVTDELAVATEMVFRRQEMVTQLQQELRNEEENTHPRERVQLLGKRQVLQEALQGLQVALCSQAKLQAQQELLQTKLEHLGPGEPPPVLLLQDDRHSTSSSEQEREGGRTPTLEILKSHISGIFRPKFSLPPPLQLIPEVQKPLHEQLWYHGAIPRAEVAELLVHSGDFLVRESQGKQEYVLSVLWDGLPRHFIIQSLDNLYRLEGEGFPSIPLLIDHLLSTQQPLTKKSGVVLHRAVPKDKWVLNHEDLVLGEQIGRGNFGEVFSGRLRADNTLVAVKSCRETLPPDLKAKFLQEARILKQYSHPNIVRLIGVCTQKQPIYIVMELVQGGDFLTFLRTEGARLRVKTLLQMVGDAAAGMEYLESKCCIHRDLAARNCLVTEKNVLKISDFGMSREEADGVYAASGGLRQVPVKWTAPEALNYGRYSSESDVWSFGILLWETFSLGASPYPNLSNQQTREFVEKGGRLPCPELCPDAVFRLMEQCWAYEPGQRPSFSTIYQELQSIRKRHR
Chain of Tyrosine-protein kinase Fgr (Homo sapiens) (P09769 2-529 limits assumed): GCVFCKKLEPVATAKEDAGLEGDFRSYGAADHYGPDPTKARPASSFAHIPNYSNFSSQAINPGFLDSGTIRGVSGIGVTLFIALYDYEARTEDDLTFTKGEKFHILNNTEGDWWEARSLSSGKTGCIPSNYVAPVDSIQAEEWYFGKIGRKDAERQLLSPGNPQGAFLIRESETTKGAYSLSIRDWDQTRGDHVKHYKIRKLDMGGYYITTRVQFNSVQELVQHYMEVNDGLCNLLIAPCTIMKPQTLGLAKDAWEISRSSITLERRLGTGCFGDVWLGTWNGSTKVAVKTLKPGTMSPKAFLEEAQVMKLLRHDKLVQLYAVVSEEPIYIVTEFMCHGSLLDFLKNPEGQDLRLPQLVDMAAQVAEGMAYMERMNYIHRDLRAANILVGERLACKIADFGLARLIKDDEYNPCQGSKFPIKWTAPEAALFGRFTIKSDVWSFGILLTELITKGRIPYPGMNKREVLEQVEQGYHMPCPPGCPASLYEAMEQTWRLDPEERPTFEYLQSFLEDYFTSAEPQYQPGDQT
Chain of Tyrosine-protein kinase Fer (Homo sapiens) (P16591 whole entry, looked up): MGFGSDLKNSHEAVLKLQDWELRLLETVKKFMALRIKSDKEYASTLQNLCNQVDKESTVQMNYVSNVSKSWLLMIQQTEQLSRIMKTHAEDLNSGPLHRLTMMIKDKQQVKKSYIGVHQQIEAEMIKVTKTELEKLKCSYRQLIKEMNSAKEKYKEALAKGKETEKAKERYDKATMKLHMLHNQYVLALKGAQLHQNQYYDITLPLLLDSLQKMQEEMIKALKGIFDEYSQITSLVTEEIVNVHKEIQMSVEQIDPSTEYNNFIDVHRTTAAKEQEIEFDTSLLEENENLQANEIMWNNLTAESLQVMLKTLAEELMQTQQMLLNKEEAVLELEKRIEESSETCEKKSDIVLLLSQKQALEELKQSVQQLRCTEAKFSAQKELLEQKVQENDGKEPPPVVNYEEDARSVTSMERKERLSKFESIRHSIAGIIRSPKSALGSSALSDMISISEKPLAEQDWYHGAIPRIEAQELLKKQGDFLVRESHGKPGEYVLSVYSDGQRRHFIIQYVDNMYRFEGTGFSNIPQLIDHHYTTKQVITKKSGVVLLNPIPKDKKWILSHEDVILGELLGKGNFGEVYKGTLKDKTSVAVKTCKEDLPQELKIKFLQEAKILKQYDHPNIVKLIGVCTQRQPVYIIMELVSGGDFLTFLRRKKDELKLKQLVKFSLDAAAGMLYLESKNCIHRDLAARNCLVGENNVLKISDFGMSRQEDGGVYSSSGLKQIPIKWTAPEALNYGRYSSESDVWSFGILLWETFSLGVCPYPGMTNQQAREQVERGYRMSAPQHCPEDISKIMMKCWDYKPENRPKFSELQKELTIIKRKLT
Chain of Non-receptor tyrosine-protein kinase TYK2 (Homo sapiens) (P29597 whole entry): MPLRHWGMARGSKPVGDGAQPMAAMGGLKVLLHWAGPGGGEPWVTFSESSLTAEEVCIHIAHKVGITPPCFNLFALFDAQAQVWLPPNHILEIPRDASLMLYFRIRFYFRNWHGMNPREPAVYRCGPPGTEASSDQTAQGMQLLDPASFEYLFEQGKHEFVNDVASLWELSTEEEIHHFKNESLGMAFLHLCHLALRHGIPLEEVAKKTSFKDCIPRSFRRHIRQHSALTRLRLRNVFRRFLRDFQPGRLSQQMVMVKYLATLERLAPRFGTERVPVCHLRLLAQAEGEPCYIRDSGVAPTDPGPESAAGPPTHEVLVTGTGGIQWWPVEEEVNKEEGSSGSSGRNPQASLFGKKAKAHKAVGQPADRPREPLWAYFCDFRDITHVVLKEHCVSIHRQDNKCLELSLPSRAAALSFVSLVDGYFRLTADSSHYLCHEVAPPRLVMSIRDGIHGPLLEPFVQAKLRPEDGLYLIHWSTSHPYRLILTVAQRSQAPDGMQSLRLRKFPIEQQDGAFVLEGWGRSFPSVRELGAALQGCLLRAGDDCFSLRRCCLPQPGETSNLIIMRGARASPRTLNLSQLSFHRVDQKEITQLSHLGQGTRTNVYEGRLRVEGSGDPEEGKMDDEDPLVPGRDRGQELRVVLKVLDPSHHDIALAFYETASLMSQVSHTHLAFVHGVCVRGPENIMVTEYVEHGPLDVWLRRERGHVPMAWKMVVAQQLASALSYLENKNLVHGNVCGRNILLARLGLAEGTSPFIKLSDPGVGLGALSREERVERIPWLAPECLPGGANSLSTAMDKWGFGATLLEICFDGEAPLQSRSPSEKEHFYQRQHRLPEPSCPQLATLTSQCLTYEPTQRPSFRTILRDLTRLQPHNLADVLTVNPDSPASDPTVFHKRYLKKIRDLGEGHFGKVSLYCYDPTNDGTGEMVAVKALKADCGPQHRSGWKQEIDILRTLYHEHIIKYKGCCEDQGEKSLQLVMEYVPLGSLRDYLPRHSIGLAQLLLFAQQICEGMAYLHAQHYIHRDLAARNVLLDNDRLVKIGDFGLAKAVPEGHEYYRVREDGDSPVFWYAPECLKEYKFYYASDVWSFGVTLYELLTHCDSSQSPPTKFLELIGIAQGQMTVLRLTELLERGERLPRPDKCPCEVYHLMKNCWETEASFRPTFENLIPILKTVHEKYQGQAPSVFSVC
Chain of Fibroblast growth factor receptor 4 (Homo sapiens) (P22455 22-802 limits assumed): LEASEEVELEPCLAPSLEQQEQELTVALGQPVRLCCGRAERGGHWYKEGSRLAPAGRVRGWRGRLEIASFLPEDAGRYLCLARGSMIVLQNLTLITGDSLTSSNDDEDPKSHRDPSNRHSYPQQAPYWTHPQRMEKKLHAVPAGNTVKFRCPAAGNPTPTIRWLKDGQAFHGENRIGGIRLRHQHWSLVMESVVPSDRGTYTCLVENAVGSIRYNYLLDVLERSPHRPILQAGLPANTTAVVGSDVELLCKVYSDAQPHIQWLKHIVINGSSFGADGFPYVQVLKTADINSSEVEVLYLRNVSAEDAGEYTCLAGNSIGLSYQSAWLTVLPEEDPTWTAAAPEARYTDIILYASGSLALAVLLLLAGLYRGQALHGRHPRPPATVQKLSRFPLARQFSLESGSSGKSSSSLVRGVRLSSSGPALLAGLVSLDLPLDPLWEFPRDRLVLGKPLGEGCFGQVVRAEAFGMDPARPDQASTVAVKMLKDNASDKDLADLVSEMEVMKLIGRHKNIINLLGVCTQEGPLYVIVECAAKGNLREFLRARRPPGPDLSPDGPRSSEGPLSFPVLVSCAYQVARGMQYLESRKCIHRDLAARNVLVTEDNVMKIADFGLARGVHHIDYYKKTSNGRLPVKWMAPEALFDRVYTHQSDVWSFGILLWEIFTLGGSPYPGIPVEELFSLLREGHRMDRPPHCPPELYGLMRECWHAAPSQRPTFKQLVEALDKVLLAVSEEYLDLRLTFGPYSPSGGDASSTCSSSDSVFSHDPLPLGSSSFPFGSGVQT
Chain of Fibroblast growth factor receptor 2 (Homo sapiens) (P21802 22-821 limits assumed): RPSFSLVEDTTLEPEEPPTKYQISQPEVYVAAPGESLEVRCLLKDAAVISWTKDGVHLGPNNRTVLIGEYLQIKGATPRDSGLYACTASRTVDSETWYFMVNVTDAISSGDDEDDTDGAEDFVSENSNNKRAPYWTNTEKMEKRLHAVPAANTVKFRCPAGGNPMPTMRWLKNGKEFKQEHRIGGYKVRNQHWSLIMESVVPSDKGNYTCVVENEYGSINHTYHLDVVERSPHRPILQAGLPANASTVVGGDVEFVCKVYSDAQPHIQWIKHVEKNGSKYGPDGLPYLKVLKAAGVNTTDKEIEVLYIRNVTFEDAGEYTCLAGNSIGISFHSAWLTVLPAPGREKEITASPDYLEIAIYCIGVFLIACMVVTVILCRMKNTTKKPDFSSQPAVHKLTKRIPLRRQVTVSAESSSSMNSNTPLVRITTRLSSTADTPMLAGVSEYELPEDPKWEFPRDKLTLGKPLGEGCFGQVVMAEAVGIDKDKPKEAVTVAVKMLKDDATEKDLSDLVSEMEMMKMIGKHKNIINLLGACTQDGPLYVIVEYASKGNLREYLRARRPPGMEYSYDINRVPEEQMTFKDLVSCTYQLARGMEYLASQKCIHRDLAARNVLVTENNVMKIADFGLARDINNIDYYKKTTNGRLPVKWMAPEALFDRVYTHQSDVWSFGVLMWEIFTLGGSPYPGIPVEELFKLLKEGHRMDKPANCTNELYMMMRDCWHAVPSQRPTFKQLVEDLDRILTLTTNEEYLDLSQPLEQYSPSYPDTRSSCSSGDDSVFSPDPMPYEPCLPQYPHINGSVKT

In general, inhibition refers to the change of the read-out against control, counted positive when it falls. Turning to `NC(=O)c1cccc(Nc2nccc(Nc3cccc(F)c3)n2)c1`, the inhibition in assay [1] turned out to be 14.6%; in assay [2] it was 1.24%; in assay [3] it was 7.67%; in assay [4], 9.63%; in assay [5], 10.2%; in [6], 2.81%. Besides, the inhibition in [7] was found to be 13%; in assay [8] it was 4.22%; in assay [9], 9.81%; in assay [10] it was 2.38%; in assay [11], 1.79%; in assay [12], 5.52%. The inhibition came out at 30% in assay [13]; 1.29% in [14]; 16.4% in [15]; 3.08% in assay [16]; 16.5% in [17]; 1.55% in assay [18]. Also, the inhibition in assay [19] is 32.4%; in assay [20], 10.5%.
Consider `Cc1ccc2c(-c3ccnc(Nc4ccc5c(c4)OCCO5)n3)c(-c3ccc(C(F)(F)F)cc3)nn2n1`, for which the inhibition in assay [1] is -0.37%; in assay [2] it was 0.95%; in [3] it was 0.4%; in [4] it was 0.28%; in [5] it was 1.17%; in assay [6], -1.07%. Moreover, the inhibition in assay [7] was 0.36%; in [8] it was -1.98%; in assay [9] it was 1%; in assay [10], 1.94%; in assay [11], 2.08%; in assay [12] it was 4.97%. The inhibition in assay [13] is 18.4%; in [14], -1.27%; in [15] it was -0.4%; in [16] it was 2.13%; in assay [17], 0.3%; in assay [18], -5.65%. For the same molecule, the figures for the inhibition in assay [19] and in assay [20] were 0.31% and -0.13%, respectively.
Regarding `Cc1cc(O)cc(C)c1/C=C/c1cncc(C(=O)N(C)C)c1`, the inhibition in assay [1] is 1.61%; in [2] it was 1.75%; in assay [3] it was 1.31%; in [4] it was 1.31%; in assay [5] it was 1.65%; in assay [6] it was 4.82%. Also, the inhibition in assay [7] is 5.81%; in assay [8] it was 3.74%; in assay [9], 3.19%; in [10] it was -0.32%; in assay [11], 2.26%; in [12], 2.92%. Also, the inhibition is 9.21% in assay [13]; 2.21% in assay [14]; 3.14% in [15]; 2.14% in [16]; 2.25% in assay [17]; -0.23% in assay [18]. Also, the values for the inhibition in assay [19] and in [20] were -2.56% and 3.45%, respectively.
For `O=C1Nc2ccc(-c3cccnc3)cc2C1=Cc1cc(Br)c(O)c(Br)c1`, the inhibition in assay [1] came out at 9.05%; in [2], 2.71%; in assay [3], 2.85%; in assay [4], 4.47%; in assay [5], 1.74%; in assay [6], 3.81%. Besides, the inhibition was 5.51% in [7]; 9.43% in assay [8]; 8.18% in assay [9]; 1.39% in assay [10]; 3.07% in [11]; 1.1% in assay [12]. Moreover, the inhibition in assay [13] is 7.55%; in assay [14], 2.53%; in assay [15] it was 2.06%; in [16], 1.83%; in assay [17], 7.91%; in assay [18], 11.8%. The inhibition was found to be 6.13% in assay [19] and 3.07% in [20].
As for `COc1cccc(-n2nc(C)c3c(N/N=C(\C)c4ccncc4)ncnc32)c1`, the inhibition in [1] is 1.89%; in assay [2] it was 0.8%; in assay [3] it was 0.14%; in assay [4], 1.88%; in assay [5] it was -1.01%; in assay [6] it was 3.14%. Moreover, the inhibition is -0.1% in assay [7]; 1.89% in assay [8]; 2% in [9]; 1.2% in assay [10]; -0.8% in [11]; 1.55% in assay [12]. For the same molecule, the inhibition in [13] was 4.36%; in [14], -0.52%; in assay [15] it was -0.07%; in [16], 0.32%; in assay [17], -1.96%; in assay [18], -4.92%. Also, the results for the inhibition in [19] and in assay [20] were -0.79% and 1.37%, respectively.
For `CN1CCN(C(=O)c2ccc(NC(=O)Nc3ccc(N(C)c4ccnc(Nc5ccc(CS(C)(=O)=O)cc5)n4)cc3)cc2)CC1`, the inhibition in assay [1] stood at 63.9%; in assay [2], 7.35%; in assay [3] it was 43.4%; in [4] it was 0.94%; in assay [5] it was 4.44%; in assay [6], 6.7%. For the same molecule, the inhibition is 12.8% in assay [7]; 4.9% in assay [8]; 5.11% in assay [9]; 4.73% in assay [10]; 3.43% in assay [11]; 5.31% in [12]. The inhibition was 26.3% in assay [13]; 21.4% in [14]; 43.5% in assay [15]; 64.7% in assay [16]; 83.9% in [17]; 0.6% in [18]. Besides, the inhibition worked out at 21.6% in [19] and 2.23% in assay [20].
